A short description of experiment [1]: NCI Yeast Anticancer Drug Screen. Data for the rad50 strain (AID 155).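 Further: 0% = growth of vehicle-only cultures of the same strain.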 Particulars: S. cerevisiae rad50 strain growth inhibition; at 50.0 µM; hits give high values. The method, boiled down:
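Cells are treated with compound, grown, and their growth is then scored against vehicle-only cultures of the same repair-deficient yeast strain.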

Experiment [2] in a line: NCI Yeast Anticancer Drug Screen. Data for the mec2-1 strain (AID 157). Particulars: S. cerevisiae mec2-1 strain, at 50.0 µM, hits give high values. The method in brief: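 Compounds were applied to mec2-1 yeast cells. Their growth was then compared with that of vehicle-treated cultures to give growth inhibition.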
Experiment [3] in a line: NCI Yeast Anticancer Drug Screen. Data for the sgs1 mgt1 strain (AID 161).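 Further: 0% = growth of cultures given vehicle only.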 Particulars: S. cerevisiae sgs1 mgt1 strain, at 50.0 µM, hits give high values. The method, boiled down:
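Percent growth inhibition was derived by comparing compound-exposed mutant yeast with vehicle-exposed cultures. The strain carries alterations in DNA damage repair.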

Experiment [4] in a line: NCI Yeast Anticancer Drug Screen. Data for the cln2 rad14 strain (AID 165).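 Further: 0% = growth equal to vehicle treated cultures.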 Particulars: S. cerevisiae cln2 rad14 strain, at 50.0 µM, hits give high values. The method in brief:
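Strain: cln2 rad14 yeast, altered in cell cycle control and DNA damage repair. Read-out: growth inhibition vs vehicle.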

A short description of experiment [5]: NCI Yeast Anticancer Drug Screen. Data for the bub3 strain (AID 167). Particulars: S. cerevisiae bub3 mutant strain, at 50.0 µM, hits give high values. The method, boiled down: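 Part of a panel of yeast mutants defective in DNA damage repair or cell cycle regulation. Each strain is grown with compound, and inhibition is calculated relative to solvent-treated cultures.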

A short description of experiment [6]: NCI Yeast Anticancer Drug Screen. Data for the mlh1 rad18 strain (AID 175). Particulars: S. cerevisiae mlh1 rad18 strain growth inhibition; at 50.0 µM; hits give high values. The method, boiled down:
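A repair-deficient yeast strain is exposed to test compound, and growth is scored relative to vehicle-treated controls.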

The panel holds about 79,000 compounds, 15% with a hit somewhere; the sample as a whole holds those more often. Unmarked numbers belong to inactive results. The source made the active and inactive calls. No stated cut-off is given here; in the data, active means growth inhibition above about 70%; inactive means the rest.

In the case of `CCOC(=O)C1=NN(c2ccccc2)C(=O)/C1=C\n1c(=S)sc2ccccc21`, the growth inhibition in experiment [1] is -7.25%; in experiment [2], -24.4%; in experiment [3], -6.5%; in experiment [4], -16.1%; in experiment [5] it was -11.8%; in experiment [6], -2.4%.
Turning to `O=C1ON(c2ccccc2)C(c2ccc(OCc3ccccc3)cc2)N1c1ccccc1` (configuration not stated), the growth inhibition in experiment [1] is 42.6%; in experiment [2] it was 14%; in experiment [3], 11.8%; in experiment [4] it was 4.35%; in experiment [5], 27.5%; in experiment [6], 26.8%.
With `CCN(CC)CCC(=O)c1ccc(C)cc1`, the growth inhibition in experiment [1] was -37.4%; in experiment [2], -46.8%; in experiment [3], -26.1%; in experiment [4] it was 11.2%; in experiment [5], 0.5%; in experiment [6] it was -23.1%.
For `CS(=O)(=O)OC[C@@H](O)[C@@H](O)COS(C)(=O)=O`, the growth inhibition in experiment [1] was -2.15%; in experiment [2], 7.4%; in experiment [3], -1.85%; in experiment [4], -57.1%; in experiment [5], 3.55%; in experiment [6], -6.85%.
`CC12CCC(NC(=O)C3CCCN3C(=O)OCc3ccccc3)CC1CCC1C2CCC2(C)C(NC(=O)C3CCCN3C(=O)OCc3ccccc3)CCC12` (configuration not stated): the growth inhibition in experiment [1] was -4.3%; in experiment [2], 4.15%; in experiment [3], -19.4%; in experiment [4], -46%; in experiment [5], -5.35%; in experiment [6] it was -3.2%.
`CC(C)C1=CC23CCC4C(C)(C(=O)O)CCCC4(C)C2CC1C1C(=O)N(CCCN(C)C)C(=O)C13` (configuration not stated): the growth inhibition in experiment [1] is 98.8% (active); in experiment [2], 99% (active); in experiment [3], 99% (active); in experiment [4] it was 98.2% (active); in experiment [5], 98% (active); in experiment [6], 98.6% (active).
On to `CCCCCN(CCCCC)C(=O)C(C)Br` (configuration not stated), for which the growth inhibition was -3.6% in experiment [1]; -12.9% in experiment [2]; 12.8% in experiment [3]; -12.9% in experiment [4]; 44.9% in experiment [5]; 3.1% in experiment [6].
As to `CC(Cl)(CCC(Cl)C(C)(C)Cl)C(=O)CBr` (configuration not stated), the growth inhibition was 89% (active) in experiment [1]; 92.7% (active) in experiment [2]; 92.8% (active) in experiment [3]; 91.3% (active) in experiment [4]; 92.3% (active) in experiment [5]; 93.2% (active) in experiment [6].
Take `O=C1C(Cl)=C(Cl)C(=O)N1c1ccccc1Cl`: the growth inhibition is 42.5% in experiment [1]; 23.6% in experiment [2]; 36.5% in experiment [3]; 43.9% in experiment [4]; 34.7% in experiment [5]; 55.5% in experiment [6].
In the case of `C=CCCCCCCCCC(N)=O`, the growth inhibition in experiment [1] is -12.6%; in experiment [2] it was -8.4%; in experiment [3], 4.15%; in experiment [4], -1.8%; in experiment [5], 13.2%; in experiment [6], -14.6%.
For the compound `C/C=C/C#CC#C/C=C/C=C/CC`, the growth inhibition in experiment [1] is 10.1%; in experiment [2], 0.7%; in experiment [3] it was -1.35%; in experiment [4], 8.6%; in experiment [5], 16.6%; in experiment [6], -2.05%.
With `Cc1nnsc1-c1nc2ccccc2[nH]1`, the growth inhibition in experiment [1] is 22.2%; in experiment [2], 1.95%; in experiment [3], 9.35%; in experiment [4], 20.1%; in experiment [5], 32.5%; in experiment [6] it was 38.4%.
Consider `Cc1ccc(N=Nc2ccc(O)c(CN(C)C)c2)cc1C`, for which the growth inhibition is -26.4% in experiment [1]; -29.5% in experiment [2]; 48.5% in experiment [3]; -11% in experiment [4]; 49% in experiment [5]; 36.2% in experiment [6].
As to `CNCCCCCCNc1cc(OC)cc2cccnc12`, the growth inhibition is 45% in experiment [1]; 18.7% in experiment [2]; 56% in experiment [3]; 7.05% in experiment [4]; 23.1% in experiment [5]; 58.8% in experiment [6].
Turning to `COc1ccc(C(C)=O)cc1C=O`, the growth inhibition is 1.4% in experiment [1]; 9.65% in experiment [2]; -2.65% in experiment [3]; -13.2% in experiment [4]; -20.1% in experiment [5]; 16.2% in experiment [6].
Regarding `CN(C)c1ccc(/C=C(\NC(=O)c2ccccc2)c2nn(C)c(=O)o2)cc1`, the growth inhibition in experiment [1] is -15.8%; in experiment [2], -4.8%; in experiment [3], -11.1%; in experiment [4], -20.9%; in experiment [5], -1.4%; in experiment [6] it was -22.6%.
Take `CCN(CC)c1ccc(NC(=S)Nc2ccc(N(CC)CC)cc2)cc1`: the growth inhibition is 23.3% in experiment [1]; -0.5% in experiment [2]; 4.95% in experiment [3]; -66% in experiment [4]; 22.2% in experiment [5]; -22.9% in experiment [6].
With `Cc1cccc(CC(N)C(=O)O)c1` (configuration not stated), the growth inhibition is -5.15% in experiment [1]; 5.1% in experiment [2]; -6.95% in experiment [3]; -3.3% in experiment [4]; 4% in experiment [5]; -9.8% in experiment [6].
As to `C=CCn1c(SCc2ccccc2)nccc1=O`, the growth inhibition in experiment [1] is 25.1%; in experiment [2], -10.8%; in experiment [3], 16.9%; in experiment [4], -33%; in experiment [5] it was 7.15%; in experiment [6] it was 8.9%.
In the case of `CC(=O)n1[nH]c(=O)n(-c2ccccc2)c1=O`, the growth inhibition in experiment [1] is -23%; in experiment [2], -20.1%; in experiment [3] it was -17.9%; in experiment [4], 10.1%; in experiment [5], -26.1%; in experiment [6], -24.5%.
Take `CCCCCCCCCCCC(=O)OCc1ccccc1`: the growth inhibition in experiment [1] is -3.9%; in experiment [2], 17.8%; in experiment [3] it was 3.1%; in experiment [4] it was 18.2%; in experiment [5], -3.5%; in experiment [6] it was 25.8%.
Regarding `Nc1nc(N)c(-c2ccc(Cl)cc2)c(CNc2cccc([N+](=O)[O-])c2)n1`, the growth inhibition was 90.9% (active) in experiment [1]; 91.3% (active) in experiment [2]; 97.7% (active) in experiment [3]; 95% (active) in experiment [4]; 98.1% (active) in experiment [5]; 99.2% (active) in experiment [6].
On to `COC1OC(COC(=O)Nc2ccccc2)C2OC12` (configuration not stated), for which the growth inhibition in experiment [1] was 8.45%; in experiment [2] it was 2.8%; in experiment [3], 24.6%; in experiment [4] it was -55.4%; in experiment [5] it was -10%; in experiment [6], 1.25%.
Consider `Cc1ccc(C2(C#N)CCCC2)cc1`, for which the growth inhibition in experiment [1] was 5.55%; in experiment [2] it was -1%; in experiment [3], 12%; in experiment [4], 3.85%; in experiment [5] it was 15.6%; in experiment [6], 4.7%.
For `COC1CC(NC(=O)c2ccccc2)C(O)C(C)O1` (configuration not stated), the growth inhibition in experiment [1] is 8.65%; in experiment [2], 18.3%; in experiment [3] it was 11.6%; in experiment [4] it was 10.6%; in experiment [5] it was 0.8%; in experiment [6], 8.5%.
Consider `COC(=O)CNN`, for which the growth inhibition in experiment [1] was -6.05%; in experiment [2], -19.4%; in experiment [3] it was -14.8%; in experiment [4], -25.1%; in experiment [5] it was -7.25%; in experiment [6] it was 7.9%.
As to `CC12CC(=O)C3C(CCC4=CC(=O)CCC43C)C1CC=C2CC(=O)O` (configuration not stated), the growth inhibition in experiment [1] is -4.8%; in experiment [2], 1.15%; in experiment [3] it was -23.4%; in experiment [4], -3.85%; in experiment [5], -5.15%; in experiment [6], -11.2%.
Turning to `CC1=C(c2cc(C(=O)Nc3ccc(Cl)cc3)nc(=S)[nH]2)Sc2ccccc2N1`, the growth inhibition in experiment [1] is -30.9%; in experiment [2], -15.2%; in experiment [3], -46%; in experiment [4], -1.45%; in experiment [5], -5.65%; in experiment [6] it was -35.4%.
Turning to `CN(N=Nc1ccc(C#N)cc1)C(C)(C)C`, the growth inhibition in experiment [1] is 3.3%; in experiment [2], -5.3%; in experiment [3] it was 6.5%; in experiment [4], -5.85%; in experiment [5], -2.35%; in experiment [6], 5.55%.
On to `Cc1cc([N+](=O)[O-])c(C)c(Br)c1C`, for which the growth inhibition is -8.45% in experiment [1]; -20.2% in experiment [2]; -37.7% in experiment [3]; 4.65% in experiment [4]; -38.5% in experiment [5]; -0.85% in experiment [6].
For the compound `COc1ccc(CC(CN)P(=O)(O)O)cc1` (configuration not stated), the growth inhibition is 29.3% in experiment [1]; 4.2% in experiment [2]; 8.5% in experiment [3]; 4.45% in experiment [4]; 15.1% in experiment [5]; 4% in experiment [6].
Consider `CC(=O)N/N=C/c1cccc([N+](=O)[O-])c1`, for which the growth inhibition is -6.25% in experiment [1]; 5.15% in experiment [2]; -4.55% in experiment [3]; -35.8% in experiment [4]; -19.9% in experiment [5]; -7.9% in experiment [6].
As to `N#CCCn1c(CCC(=O)Nc2ccc(Cl)cc2Cl)n[nH]c1=S`, the growth inhibition in experiment [1] is -8.4%; in experiment [2] it was 0.65%; in experiment [3], -6.05%; in experiment [4], 13.6%; in experiment [5] it was 1.7%; in experiment [6], 2.45%.
Take `CC1=C(/C=C/C(C)=C/C=C/C(C)=C/C=C/C=C(C)/C=C/C=C(\C)C=O)C(C)(C)CCC1`: the growth inhibition in experiment [1] is -18.2%; in experiment [2] it was 4.85%; in experiment [3], -9.4%; in experiment [4], -1.4%; in experiment [5] it was 4.75%; in experiment [6] it was 0.8%.
As for `CC/C=C(\C)C(C#N)(CC)C(=O)OCC` (configuration not stated), the growth inhibition was 4.65% in experiment [1]; -12.7% in experiment [2]; -4.6% in experiment [3]; 2.75% in experiment [4]; -20.4% in experiment [5]; 9.2% in experiment [6].
For `CC(=O)Nc1ccc2c([N+](=O)[O-])cccc2c1-c1c(NC(C)=O)ccc2c([N+](=O)[O-])cccc12`, the growth inhibition was 44.2% in experiment [1]; 10.8% in experiment [2]; 35.4% in experiment [3]; 10.8% in experiment [4]; 5.55% in experiment [5]; 30.4% in experiment [6].
On to `CN(C)C(=S)Nc1ccc(S(=O)(=O)N2CCCCC2)cc1`, for which the growth inhibition in experiment [1] was -7.9%; in experiment [2] it was -28.4%; in experiment [3], -2.7%; in experiment [4], 1.15%; in experiment [5] it was -16.4%; in experiment [6] it was -7.85%.

Values taken from PubChem BioAssay (NCI).
